Shown are actives, neighbours in structure and some others; about 14% of the full set was active somewhere.
HCV inh: inhibitors of hepatitis C virus infection. Huh7.5.1 HCVcc-Cre infection, luciferase reporter, 44 h. Potency, µM (top dose mostly 41.8 µM), inactives show at the highest dose activity change, negative = inhibition, hits mostly inhibitors. hit rate 3.4% among 340,000. AID 651820; further: potency means the concentration at half of the fitted maximal effect
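1,000 cells/well; 4 h culture; + compound; + HCVcc-Cre (~0.5 moi); 44 h; luciferase substrate, RT 15 min; read 15 sec.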
Marburg entry inh: blocks Marburg virus binding to or entry into cells | Marburg virus pseudotyped entry inhibition, cell reporter | Potency, µM (series often up to 37.8 µM), for inactives: at the top dose activity change, negative = inhibition, actives largely listed as inhibitors | hit rate 1.8% among 300,000 | AID 540276; calls by dose curve; tested in HEK293 cells; further: potency means the concentration at half of the fitted maximal effect
Lassa entry inh: blocks Lassa virus binding to or entry into cells; Potency, µM (doses to about 37.9 µM), for the others: top-dose activity change, negative = inhibition, hits mostly inhibitors; Lassa virus pseudotype entry inhibition, cell reporter; hit rate 1.2% among 300,000; calls by dose curve; tested in HEK293 cells; further: potency means the concentration at half of the fitted maximal effect; nearly all actives have a fitted effect of over 50% in size
Pf growth 48h: P. falciparum growth inhibition at 48 hours (one generation) | P. falciparum luciferase growth in erythrocytes, 48 h | Potency, µM (series often up to 28.7 µM), for the others: at the top dose activity change, negative = inhibition, actives largely listed as inhibitors | hit rate 5.9% among 310,000 | AID 504832; further: potency means the concentration at half of the fitted maximal effect
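Luciferase-expressing P. falciparum in infected erythrocytes (2% hematocrit, 0.1% parasitemia final) in RPMI 1640/0.5% Albumax were exposed to compound for 48 hours at 37 C, 5% CO2; growth read as luminescence.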
Pf growth 96h: P. falciparum growth inhibition at 96 hours; P. falciparum luciferase reporter growth, 96 h; Potency, µM (highest dose often 28.7 µM), without a hit: at the top dose activity change, negative = inhibition, actives largely listed as inhibitors; hit rate 6.9% among 320,000; further: potency means the concentration at half of the fitted maximal effect
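P. falciparum expressing integrated firefly luciferase, in erythrocytes at 2% hematocrit, 0.05% parasitemia, incubated with compounds 96 h at 37 C, 5% CO2. Growth inhibition read as loss of luminescence; two-generation exposure targets delayed-death apicoplast inhibitors.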
HCMV antiviral: human cytomegalovirus inhibition; activity change, negative = inhibition, % at 57.5 µM; HFF cells, HCMV-luciferase reporter, 72 h; stronger effect = lower value; hit rate 4.5% among 410,000; in the data active means activity change below about -60%; inconclusive means no clear call, values can overlap the other calls; inactive means above about -39%
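Cell-based, HFFs, 1000 cells/well, 16 h 37C; cpds in DMSO + HCMV-luc, MOI 1 PFU/cell; 72 h 37C; OneGlo luminescence after 5 min RT; norm. to buffer vs Salinomycin 10uM.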
The depositor's hits bear a star; ? = inconclusive; . = no result given; ! = a repeat was not active; [ ] = remark or other dose. Unless noted, the call rests on the fitted dose curve; in most records, active means well fitted inhibition curve with a large enough effect; inconclusive means small, poorly fitted or top-dose-only effect, or another doubt; inactive means no such curve, though single readings can be large or run the other way. On the % scale 0 is the no-effect control and ±100 the full control effect.

SMILES | HCV inh | Marburg entry inh | Lassa entry inh | Pf growth 48h | Pf growth 96h | HCMV antiviral
CCOC(=O)c1c(C)oc2c1c(C(c1ccccc1)N1CCOCC1)c(O)c1ccccc12 (stereo not drawn) | ? | ? | 23µM* | . | ? | 198
O=C1C(SCCO)=C(SCCO)C(=O)c2ccccc21 | 10µM* | 4µM* | 2.6µM* | ? | ? | -95*
O=C(NC(Cc1ccccc1)c1nc2ccccc2[nH]1)C1CC(=O)N(c2ccc3c(c2)OCCO3)C1 (stereo not drawn) | -5% | 18% | 13% | 0% | 2.9µM* | 77
Cc1ccccc1NC(=O)C1CCN(S(=O)(=O)c2cccs2)CC1 | -10% | -10%[46.1 µM] | . | -37%[5.75 µM] | 38%[5.75 µM] | -32
CCCCOc1ccc(C(=O)NCCN2CCC(n3c(=O)[nH]c4ccccc43)CC2)cc1 | . | . | . | . | . | 7
O=C(CC(=O)N/N=C/c1ccc(C(=O)O)cc1)NCCc1ccccc1 | 4% | . | . | -6% | 12% | -97*
Cc1ccc(CNC(=O)c2c(Nc3ccccc3C)sc(C(=O)c3ccc(F)cc3)c2N)cc1 | . | . | ? | . | . | -75*
O=C(Nc1ccc(Oc2cccnc2)cc1)c1ccccc1Cl | ? | -1%[46.1 µM] | 0%[46.1 µM] | 14% | ? | ?
CCCn1c2ccccc2c2cnn(CC(=O)Nc3cc(C)c(Cl)cc3OC)c(=O)c21 | . | . | 2%[46.1 µM] | . | . | -7
Cc1ccccc1C(=O)c1cccn1CC(=O)NCCN1CCN(c2cccc(C)c2C)CC1 | 11µM* | ? | ? | ? | 5.9µM* | 25
O=C1C=CN(S(=O)(=O)c2ccc(F)cc2)C(c2cccs2)C1 (stereo not drawn) | . | . | . | . | . | -3
COc1ccccc1/C=C(/NC(=O)c1ccc(Cl)cc1Cl)C(=O)O | 23% | 12%[46.1 µM] | 5%[46.1 µM] | 20% | 8.3µM* | -16
Fc1cc(F)c2nc(N3CCCCC3)sc2c1 | 1% | 16%[46.1 µM] | 27% | 45% | 8.3µM* | -4
CCOc1cc(C(=O)N2CCC(CC3CC(c4cccc(Br)c4)=NO3)(C(=O)NCC3CCCCC3)CC2)cc(OCC)c1OCC (stereo not drawn) | ? | . | . | 0.37µM* | ? | 93
Cc1cc(Br)cnc1NC(=S)Nc1ccc(F)cc1F | 10µM* | ? | 4%[46.1 µM] | ? | ? | -25
CCCn1c(N)c(C(=O)CSc2nc3ccccc3n2CCC#N)c(=O)n(C)c1=O | 15% | 19%[46.1 µM] | 9% | -12% | ? | 43
CCOC(=O)C1CCCN(C(=O)c2ccc(S(=O)(=O)Nc3ccccc3OC)cc2)C1 (stereo not drawn) | -23% | . | . | 12µM* | ? | -30
COCCNC(=O)c1cc(-c2ccccc2)n(CC2CC(c3ccc(OC)cc3)=NO2)n1 (stereo not drawn) | 13% | . | . | -29% | ? | -8
CCc1nc2ccc(C(=O)N3CCN(C(C)=O)CC3)cn2c1N(C=O)Cc1ccc(OC)cc1 | . | . | . | . | . | 78
COc1ccc(-c2c[n+]3c4n2CCCCC4=C(c2ccc(Br)cc2)C3)cc1 | ? | ? | -85% | 3.7µM* | 2.1µM* | -100*
CCC(CC)C(=O)Nc1c(C(=O)N2CCN(c3ccccc3)CC2)oc2ccccc12 | 3% | ? | ? | 10µM* | -9% | -79*!
O=C(NC1CCCC1)C(=O)N(Cc1cccnc1)C(C(=O)NCc1ccco1)c1ccccc1F (stereo not drawn) | 15% | -3%[46.1 µM] | 3%[46.1 µM] | -15% | -27% | 7
CCOc1cc(C(=O)N/N=C/c2ccsc2)cc(OCC)c1OCC | ? | ? | ? | 8% | -20% | 14
CCOC(=O)c1c(C)oc2nc(C)nc(N3CCN(c4ccc(C(C)=O)cc4)CC3)c12 | . | . | 11%[46.1 µM] | . | . | 27
COc1cc(C)cc(CN2CC=C(c3ccccc3)CC2)c1O | ? | ? | -11% | 1.2µM* | ? | 34
SMILES | HCV inh | Marburg entry inh | Lassa entry inh | Pf growth 48h | Pf growth 96h | HCMV antiviral
COc1cc(CN2C[C@@H](CO)O[C@@H](n3cnc4c(NCc5ccco5)ncnc43)C2)cc(OC)c1OC | . | . | . | . | . | 8
COc1ccccc1C(CNC(=O)c1ccc(NS(=O)(=O)c2ccc(F)c(C)c2)cc1)N1CCCC1 (stereo not drawn) | -20% | ? | 13%[46.1 µM] | 9.3µM* | 12µM* | -28
COc1ccccc1N(CC(=O)N/N=C(\C)c1ccc(F)cc1)S(=O)(=O)c1ccccc1 | 0% | 0% | 11% | ? | ? | -101*
COc1ccc(S(=O)(=O)NCC(c2ccc3c(c2)OCO3)N2CCN(C)CC2)cc1OC (stereo not drawn) | -7% | 2% | 3% | 6% | 13% | -15
O=S(=O)(c1ccc(OC(F)(F)F)cc1)N1CCC(O)(c2cccc(C(F)(F)F)c2)CC1 | 8.9µM* | . | . | ? | 6% | 4
COC(=O)C1=C(c2ccc(Cl)c(C(F)(F)F)c2)C[C@@H]2CC[C@H]1N2C(=O)NCc1cc(C)oc1C(F)(F)F | ? | . | . | 7.4µM* | ? | -11
Nc1nc(N)c(N=Nc2ccc(Cl)cc2)c(=O)[nH]1 | 5.6µM* | . | . | -8% | 3% | 37
C[C@H](CO)N1C[C@H](C)[C@@H](CN(C)C(=O)Nc2ccc(C(F)(F)F)cc2)Oc2ccc(NS(=O)(=O)c3ccccc3)cc2C1=O | 3% | . | . | . | . | -29
Oc1cc(NCCN2CCOCC2)cc2cccnc12 | . | . | . | 4.7µM* | ? | -87*
Cc1ccc(Cl)cc1N1CCN(C(=O)C2CCN(S(C)(=O)=O)CC2)CC1 | -14% | ? | -28%[46.1 µM] | -9% | 12% | -64*
Cc1ccccc1NS(=O)(=O)c1cc(C(=O)Nc2cccc([N+](=O)[O-])c2)ccc1C | ? | ? | 11µM* | ? | -14% | -95*
COC(=O)Nc1c(-c2ccccc2)nc2ccc(C)cn12 | -1% | ? | 19% | 6% | 4.7µM* | ?
Cc1ccc(Cl)cc1N1CCN(C(=O)c2cc3c(=O)n(C)c4ccccc4c3n2C)CC1 | 20% | . | . | . | 54% | -79*
COC(=O)C1=C(c2ccc(Cl)c(C(F)(F)F)c2)C[C@@H]2CC[C@H]1N2C(=O)N1CCCC1 | 32µM* | . | . | 12µM* | ? | -28
Cc1ccsc1/C=C/C1=Cc2c(sc(NC(=O)CSc3n[nH]c(N)n3)c2C#N)C(C)(C)C1 | 11µM* | ? | ? | . | 8.3µM* | -20
Cc1ccccc1NC(=O)Nc1nc(C2CCC(=O)N2)cs1 (stereo not drawn) | . | . | . | . | . | 3
O=C(CSc1n[nH]c(=O)n1Cc1ccco1)Nc1ccccc1 | 11% | . | . | 0% | 15% | -14
Cc1ccc(-c2c[n+]3c(n2-c2ccccc2)CCC3)cc1 | ? | ? | ? | 1.5µM* | 0.15µM* | -96*
C=CC[C@H](CC(=O)N(CCO)Cc1ccccc1)C(=O)N[C@@H](COC(=O)[C@@H](CC=C)CC(=O)OC(C)(C)C)Cc1c[nH]c2ccccc12 | ? | . | . | . | . | 39
CCOC(=O)c1cccc(OCC(O)CNCCOc2ccccc2F)c1 (stereo not drawn) | -14% | -17%[46.1 µM] | 3%[46.1 µM] | 7% | 11% | 43
O=C(C1CC(=O)N(c2ccc3c(c2)OCCO3)C1)N1CCN(c2ccccc2)CC1 (stereo not drawn) | -4% | 4% | -12% | 72% | 20% | -70*
Cc1ccc(CNC(=O)Cn2ccn(-c3ccc(C)c(C)c3)c(=O)c2=O)cc1 | . | . | -1%[46.1 µM] | . | . | ?
COc1ccc([C@H]2CC(=O)C[C@@H](CCn3cc(-c4ccc(F)cc4)nn3)O2)cc1 | . | . | . | . | . | -15
COc1ccc(Cl)cc1NC(=O)CN(C)C(=O)c1cc2c(F)cccc2s1 | 4µM* | . | . | 7.4µM* | ? | -27
COc1ccc(CCN2CC(C(=O)Nc3nccs3)CC2=O)cc1OC (stereo not drawn) | 9% | . | . | . | . | 35

Assay outcomes from PubChem BioAssay.
